Among the test systems are DU-145 prostate; K-562 leukemia; MDA-MB-231 breast; RXF 393 renal; SF-268 CNS; SF-295 CNS; SF-539 CNS; UACC-257 melanoma; M14 melanoma; HCT-15 colon; HT29 colon; SNB-75 CNS; SNB-19 CNS; U251 CNS; PC-3 prostate; SK-MEL-5 melanoma; UACC-62 melanoma; LOX IMVI melanoma; SK-MEL-28 melanoma; MALME-3M melanoma.
Common to all, as to experiment: NCI-60 one-dose screen, 48 h (100 = growth as untreated, 0 = no growth, -100 = all killed)
Common to all, as to conditions: 10 µM

SMILES strings stand for the structures. About 83,000 compounds went through this panel and 20% of them were active in at least one assay; those are over-represented in the sample as a whole.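 Step 1: grow cells in 96-well plates. Step 2: add test compound at a single concentration. Step 3: incubate 48 h. Step 4: record percent growth.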 A number with no mark means an inactive call. Activity calls are given as the source filed them. The calls were made as follows: active = growth percent below 10; inactive = the rest.

Consider `C=CCn1ccc(=O)nc1SC`, for which the growth in the test on DU-145 prostate is 117%; in the test on K-562 leukemia, 103%; in the test on MDA-MB-231 breast, 109%; with RXF 393 renal, 129%; with SF-268 CNS, 108%; with SF-295 CNS, 107%. The growth with SF-539 CNS is 105%; with UACC-257 melanoma, 102%; with M14 melanoma, 104%; with HCT-15 colon, 110%; in the test with HT29 colon it was 97.6%; with SNB-75 CNS it was 91.2%. Further, the growth in the test on SNB-19 CNS is 106%; in the test on U251 CNS it was 102%; in the test with PC-3 prostate, 95.7%; in the test with SK-MEL-5 melanoma, 112%; with UACC-62 melanoma, 105%; in the test on LOX IMVI melanoma it was 99.7%. Also, the growth in the test on SK-MEL-28 melanoma is 112%.
As to `C[C@]12CC[C@H]3[C@@H](CCC4=CC(=O)CC[C@@]43C)[C@@H]1CC[C@@H]2c1csc(N)n1`, the growth in the test on DU-145 prostate is 78.2%; with K-562 leukemia, 26%; in the test with MDA-MB-231 breast, 66.8%; in the test with RXF 393 renal, 76.8%; with SF-268 CNS it was 89.6%; in the test on SF-295 CNS, 50.3%. The growth with SF-539 CNS is 81%; in the test on UACC-257 melanoma, 49.6%; with M14 melanoma, 61%; with HCT-15 colon, 46.5%; in the test on HT29 colon, 56.6%; with SNB-75 CNS, 92.5%. The growth in the test on SNB-19 CNS was 71.5%; with U251 CNS, 56.9%; in the test on PC-3 prostate it was 19.3%; with SK-MEL-5 melanoma, 9.04% (active); in the test on UACC-62 melanoma it was 41.8%; with LOX IMVI melanoma, 59.3%. The growth with SK-MEL-28 melanoma is 82.8%.
With `CCOc1nc(-c2ccccc2)cc2c(O)c(C(=O)NCCCO)[nH]c(=O)c12`, the growth with DU-145 prostate was 100%; in the test on K-562 leukemia, 111%; with MDA-MB-231 breast, 102%; in the test with RXF 393 renal it was 63.2%; in the test with SF-268 CNS, 103%; with SF-295 CNS it was 77.5%. Moreover, the growth is 93.9% with SF-539 CNS; 122% in the test with UACC-257 melanoma; 94.4% in the test on M14 melanoma; 102% in the test on HCT-15 colon; 104% with HT29 colon; 88.6% with SNB-75 CNS. Further, the growth is 96.9% in the test on SNB-19 CNS; 100% with U251 CNS; 46.3% in the test with PC-3 prostate; 88.8% in the test on SK-MEL-5 melanoma; 99.8% with UACC-62 melanoma; 108% in the test with LOX IMVI melanoma. Further, the growth with SK-MEL-28 melanoma was 102%.
As for `COc1ccc(C2=Cc3ccc(OC(C)=O)cc3OC2)cc1`, the growth in the test on DU-145 prostate is 90.2%; in the test on K-562 leukemia, 72.3%; with MDA-MB-231 breast, 52.5%; with RXF 393 renal, 94.7%; in the test on SF-268 CNS it was 87.9%; in the test with SF-295 CNS it was 104%. In addition, the growth was 85.7% with SF-539 CNS; 99.7% with UACC-257 melanoma; 122% with M14 melanoma; 82.4% in the test on HCT-15 colon; 97.2% in the test on HT29 colon; 107% with SNB-75 CNS. The growth was 98.8% with SNB-19 CNS; 89.3% in the test with U251 CNS; 90.5% in the test on PC-3 prostate; 90.6% in the test with SK-MEL-5 melanoma; 85.4% with UACC-62 melanoma; 82.7% in the test on LOX IMVI melanoma. The growth in the test with SK-MEL-28 melanoma was 112%.
On to `C/C(=N/NC(=O)c1sc(=S)n(C)c1N)c1cc2cc(Cl)ccc2o1`, for which the growth in the test with DU-145 prostate is 87.2%; in the test on K-562 leukemia it was 72.8%; in the test with MALME-3M melanoma, 113%; in the test on MDA-MB-231 breast, 68.9%; in the test on SF-268 CNS, 80.2%; in the test with SF-295 CNS, 109%. Besides, the growth is 99.2% in the test on SF-539 CNS; 5.89% (active) in the test on UACC-257 melanoma; 91.7% in the test on M14 melanoma; 92.6% in the test with HCT-15 colon; 92.9% in the test on HT29 colon; 144% in the test on SNB-75 CNS. Further, the growth with U251 CNS was 97.5%; in the test with PC-3 prostate, 101%; in the test with SK-MEL-5 melanoma it was 11.3%; in the test on UACC-62 melanoma, 76.2%; in the test with LOX IMVI melanoma it was 72.9%; in the test on SK-MEL-28 melanoma, 128%.
Turning to `CC(C)CCN(CCCNc1c2c(nc3cc(Cl)ccc13)CCCC2)CCC(C)C`, the growth with DU-145 prostate is 72.1%; with K-562 leukemia, 22.7%; in the test on MDA-MB-231 breast it was 21.8%; in the test on RXF 393 renal it was 59.9%; in the test with SF-268 CNS it was 73.9%; with SF-295 CNS it was 66.7%. In addition, the growth was 69.8% in the test with SF-539 CNS; 71.4% in the test on UACC-257 melanoma; 4.03% (active) in the test with M14 melanoma; 44.5% with HCT-15 colon; 23% in the test on HT29 colon; 84.4% in the test with SNB-75 CNS. The growth with SNB-19 CNS was 90.6%; with U251 CNS, 59.4%; with PC-3 prostate, 56.8%; in the test with SK-MEL-5 melanoma, 57.8%; in the test with UACC-62 melanoma, 82.8%; in the test on LOX IMVI melanoma, 51%. Moreover, the growth with SK-MEL-28 melanoma was 83.4%.
Consider `COc1cc(Cn2c(-c3ccccc3)cc3c2-c2oncc2CC3)cc(OC)c1`, for which the growth is 0.266% (active) in the test on DU-145 prostate; 9.87% (active) in the test on K-562 leukemia; 5.37% (active) in the test on MDA-MB-231 breast; 33.7% with RXF 393 renal; 30.6% in the test with SF-268 CNS; -1.16% (active) with SF-295 CNS. In addition, the growth is -11.9% (active) with SF-539 CNS; 55.4% in the test on UACC-257 melanoma; 0.789% (active) in the test on M14 melanoma; 15.3% in the test on HCT-15 colon; -8.38% (active) in the test on HT29 colon; 19.5% in the test on SNB-75 CNS. The growth in the test on SNB-19 CNS is 34.8%; in the test on U251 CNS, 18%; in the test with PC-3 prostate it was 19.2%; with SK-MEL-5 melanoma it was 5.07% (active); in the test with UACC-62 melanoma, 31.6%; with LOX IMVI melanoma, 27.3%. In addition, the growth in the test with SK-MEL-28 melanoma was 50.1%.
Turning to `COc1ccccc1CNCCCN1C(=O)c2ccc3c4c(ccc(c24)C1=O)C(=O)N(CCCNCCNCCCN)C3=O`, the growth in the test on DU-145 prostate is 16.3%; with K-562 leukemia, 10.2%; in the test on MDA-MB-231 breast it was 20.3%; in the test on RXF 393 renal it was 25.2%; in the test on SF-268 CNS it was 1.02% (active); with SF-295 CNS it was 51.3%. Further, the growth in the test with SF-539 CNS is 14.1%; in the test with UACC-257 melanoma, -6.36% (active); with M14 melanoma it was 46.7%; in the test on HCT-15 colon, 90%; in the test on HT29 colon, 6.6% (active); with SNB-75 CNS it was 28.4%. In addition, the growth in the test on SNB-19 CNS is 10.3%; in the test with U251 CNS, -1.05% (active); with PC-3 prostate it was 42.1%; with SK-MEL-5 melanoma it was -31.7% (active); with UACC-62 melanoma, 23.5%; with LOX IMVI melanoma, 6.84% (active). Further, in the test with SK-MEL-28 melanoma, the growth was 25.4%.
In the case of `O=C(CCc1ccccc1)N1CCN(C(=O)CCc2ccccc2)CC1`, the growth is 140% in the test with DU-145 prostate; 108% in the test on K-562 leukemia; 90.8% in the test on MDA-MB-231 breast; 109% in the test with RXF 393 renal; 117% in the test on SF-268 CNS; 111% in the test on SF-295 CNS. For the same compound, the growth with SF-539 CNS was 104%; in the test on UACC-257 melanoma, 92.6%; in the test with M14 melanoma it was 95.9%; in the test on HCT-15 colon, 108%; in the test on HT29 colon, 101%; in the test on SNB-75 CNS, 93.9%. Also, the growth with SNB-19 CNS is 99.6%; with U251 CNS it was 104%; in the test on PC-3 prostate, 94.3%; with SK-MEL-5 melanoma, 105%; in the test on UACC-62 melanoma, 95.4%; in the test with LOX IMVI melanoma it was 95%. In the test with SK-MEL-28 melanoma, the growth was 108%.

Source of the values: PubChem BioAssay (NCI).
